Measurements from ChEMBL document CHEMBL1157539, “Thousands of chemical starting points for antimalarial lead identification” (Nature, 2010).

Legend:
Type in all cases: functional
[1] = tested on: Plasmodium falciparum; test: GSK_TCMDC: Inhibition of Plasmodium falciparum 3D7 in whole red blood cells, using parasite LDH activity as an index of growth. Test compounds present at 2uM
[2] = tested on: Plasmodium falciparum; test: GSK_TCMDC: Inhibition of Plasmodium falciparum Dd2 in whole red blood cells, using parasite LDH activity as an index of growth. Test compounds present at 2uM
[3] = tested on: HepG2; test: GSK_TCMDC: Percent inhibition of human HepG2 cell line. Test compounds present at 10uM.

| SMILES | Inhibition [1] | Inhibition [2] | Inhibition [3] |
| --- | --- | --- | --- |
| Cc1cc(N(C)C)nc(Nc2ccc(NC(=O)c3ccc(F)cc3)cc2)n1 | 100% | 21% | 8% |
| CCN1CCN(Cc2ccc(-c3ccc(NS(=O)(=O)c4cccc5cccnc45)cc3)cc2)CC1.O=C(O)C(F)(F)F | 90% | 42% | 29% |
| COc1ccccc1C1CCN(C2CCC(NC(=O)/C=C/c3cccc(C(F)(F)F)c3)CC2)CC1 (stereo not drawn) | 99% | 34% | 38% |
| CC(CCCC(=O)Nc1ccc(CC(C)NCCc2cccc(Cl)c2)cc1)NCCc1cccc(Cl)c1 (stereo not drawn) | 100% | 14% | 98% |
| Br.CCCC1N=C(N)N=C(N)N1c1ccc(OC)cc1 (stereo not drawn) | 96% | 4% | 0% |
| Cc1cccc2nc(-c3ccc(-c4cccc(CN5CC(C)OC(C)C5)c4)s3)[nH]c12.O=C(O)C(F)(F)F (stereo not drawn) | 98% | 79% | 6% |
| Clc1ncccc1-c1nc(NCCC(c2ccccc2)c2ccccc2)no1 | 94% | 82% | 12% |
| O=C(O)C(F)(F)F.O=[N+]([O-])c1cccc(CNC2CCN(Cc3ccc(C(F)(F)F)cc3)CC2)c1 | 99% | 28% | 0% |
| CC(=O)Nc1cccc(C(=O)Nc2cccc(-c3csc(-c4nc5ccccc5[nH]4)c3)c2)c1 | 96% | 97% | 39% |
| CCN(CC)CCCC(C)Nc1ccnc2[nH]c3ccccc3c12 (stereo not drawn) | 82% | 38% | 0% |
| Cn1cncc1C(=O)Nc1cccc(-c2ccc(-c3nc4ccccc4[nH]3)cc2)c1 | 99% | 11% | 0% |
| CC(=O)Nc1ccc(CCNC(C)Cc2ccc(C(=O)Nc3ccc(CC(C)NCCc4cccc(Cl)c4)cc3)cc2)cc1.Cl (stereo not drawn) | 100% | 84% | 50% |
| Cc1cccc2nc(-c3ccc(-c4cccc(CN5CCN(c6ccncc6)CC5)c4)cc3)[nH]c12.O=C(O)C(F)(F)F | 100% | 99% | 50% |
| Cc1ccc(-c2cc(C(=O)Nc3ccc(S(=O)(=O)N4CCCCC4)cc3)[nH]n2)c(O)c1 | 97% | 92% | 6% |
| CC(C)C(C(=O)Nc1ccc(S(=O)(=O)N(C)C)cc1)c1ccc(Cl)cc1 (stereo not drawn) | 100% | 98% | 27% |
| COc1ccc(NC(=O)/C=C/c2ccc(Cl)c(C(F)(F)F)c2)cc1OCCN(C(C)C)C(C)C.O=C(O)C(F)(F)F | 95% | 28% | 18% |
| O=C(Nc1cccc(-c2ccc(-c3nc4ccccc4[nH]3)cc2)c1)c1csnn1 | 91% | 21% | 31% |
| Cc1ccccc1C1CCN(C2CCC(NC(=O)/C=C/c3ccccc3C(F)(F)F)CC2)CC1 (stereo not drawn) | 83% | 6% | 63% |
| Clc1cc(Cl)c2cc(CNCCCNc3ccc4ccccc4n3)[nH]c2c1.O=C(O)C(F)(F)F | 99% | 54% | 98% |
| Fc1ccccc1COc1ccc(Nc2ncnc3ccc(I)cc23)cc1Cl | 90% | 37% | 17% |
| O=C(N[C@@H](CC1CCCCC1)C(=O)NCCN1CCCC1)c1ccc(O)c(-c2ccc(Cl)c(Cl)c2)c1 | 99% | 99% | 16% |

| SMILES | Inhibition [1] | Inhibition [2] | Inhibition [3] |
| --- | --- | --- | --- |
| CCN(CC)c1nc(Nc2cc(C)ccc2C)nc(Nc2ccccc2O)n1 | 100% | 99% | 0% |
| Cc1cc(N/N=C/c2ccccc2[N+](=O)[O-])c2cccc(C)c2n1 | 99% | 100% | 0% |
| N#CN1CC[C@@H](OC(=O)N[C@@H]2C[C@H]2c2ccccc2)C1 | 84% | 56% | 0% |
| Cc1cccc2nc(-c3ccc(-c4cccc(NC(=O)Nc5ccsc5)c4)s3)[nH]c12 | 100% | 29% | 30% |
| CC1CCCN1Cc1cccc(-c2ccc(C(=O)NCCOc3ccccc3)s2)c1.O=C(O)C(F)(F)F (stereo not drawn) | 83% | 0% | 26% |
| Cl.O=C(O[C@H]1CN[C@H](C#Cc2cc3ncnc(Nc4ccc5c(ccn5S(=O)(=O)c5cccs5)c4)c3s2)C1)N1CCOCC1 | 85% | 48% | 0% |
| Cc1ccccc1C1CCN(C2CCC(NC(=O)/C=C/c3cc(F)ccc3F)CC2)CC1 (stereo not drawn) | 85% | 36% | 47% |
| CCCCN(CCCC)CCCCNc1c2ccccc2nc2ccccc12.Cl | 100% | 100% | 36% |
| O=C(Cn1c(SCc2cccc(F)c2F)cc(=O)c2ccccc21)N(CCn1ccnc1)Cc1ccc(-c2ccc(C(F)(F)F)cc2)cc1 | 100% | 94% | 20% |
| COc1ccc(CCN(C)CCc2ccc(NC(=O)c3cccc4c(=O)c5ccccc5sc34)cc2)cc1 | 95% | 33% | 24% |
| O=C(O)C(F)(F)F.Oc1ccc(CCNc2nc(NCc3cccc(OCc4cccc(F)c4)c3)nc(N3CCNCC3)n2)cc1 | 86% | 0% | 27% |
| COc1cccc2c(Nc3ccccc3C)nc(Nc3ccccc3C)nc12 | 95% | 36% | 9% |
| O=C(NCc1ccco1)c1ccc(CN2CCN(C(c3ccccc3)c3ccccc3)CC2)cc1 | 96% | 92% | 6% |
| N#Cc1cccc(NC(=O)NC2CCN(CCCCCNC(=O)C3CC3c3ccc(Cl)c(Cl)c3)CC2)c1 (stereo not drawn) | 100% | 0% | 36% |
| COc1ccc(N2CCN(CCCCNC(=O)c3ccc(NC(=O)c4cc(C(F)(F)F)cc(C(F)(F)F)c4)cc3)CC2)cc1OC | 100% | 100% | 9% |
| O=C(COc1ccc(Cl)c(Cl)c1)NCCCCCN1CCCN(C(=O)Nc2ccc(Cl)c(Cl)c2)CC1.O=C(O)C(F)(F)F | 93% | 7% | 29% |
| Cc1noc(C)c1-c1ccc2c(Nc3ccccc3C(C)(C)C)c(C(=O)NCc3ccc4c(c3)OCO4)cnc2c1.Cl | 96% | 88% | 37% |
| CC(=O)Nc1ncc(C(=O)Nc2cccc(-c3cccc(-c4nc5cc(F)ccc5[nH]4)c3)c2)s1 | 100% | 93% | 27% |
| O=C(/C=C/c1ccc([N+](=O)[O-])cc1)N1CCC(NS(=O)(=O)c2ccc(F)cc2)CC1 | 96% | 0% | 0% |
| Cc1ccc2c(=O)c3cc(C)ccc3[nH]c2c1 | 96% | 94% | 10% |
| Clc1ccc2nnc(-c3c(Cl)cccc3Cl)n2n1 | 96% | 60% | 29% |

| SMILES | Inhibition [1] | Inhibition [2] | Inhibition [3] |
| --- | --- | --- | --- |
| COc1ccccc1Nc1nc(NC2CCN(C)CC2)cc(-c2cccc(C(F)(F)F)c2)n1.O=C(O)C(F)(F)F | 95% | 71% | 100% |
| COc1ccc(NC(=O)c2ccc(NC(=O)c3ccc(Cl)cc3)cc2)cc1N1CCN(C)CC1 | 98% | 40% | 23% |
| COc1ccc2cc(C=NNc3nc4ccccc4[nH]3)c(Cl)nc2c1 | 100% | 90% | 2% |
| Cc1ccc(-n2cc(CNCCCn3ccnc3)c(-c3cccc(C)c3)n2)cc1 | 99% | 36% | 9% |
| CCOC(=O)c1cccc(NC(=O)Nc2cccc(-c3ncc(OCCCN)c4c3nc(-c3nonc3N)n4CC)c2)c1.O=C(O)C(F)(F)F | 100% | 98% | 16% |
| O=C(N[C@@H](CC1CCCCC1)C(=O)NC1CCCc2ccccc21)c1ccc(O)c(-c2ccc(Cl)c(Cl)c2)c1 (stereo partly drawn) | 98% | 99% | 1% |
| Cc1nc(Nc2ccc(F)cc2)nc(N2CCc3cc(O)ccc3C2C)c1C.Cl (stereo not drawn) | 99% | 97% | 0% |
| CCOc1cc(C)ccc1C1CCN(CCCCNC(=O)c2coc(-c3ccc(Cl)cc3)c2)CC1.Cl | 92% | 30% | 34% |
| Cc1cccc2nc(-c3cccc(-c4cccc(C(=O)NCCN5CCCC5)c4)c3)[nH]c12 | 100% | 75% | 21% |
| Cc1cnc(NCCc2ccc(F)cc2)nc1N[C@@H](CC(C)C)C(=O)Nc1ccccc1.O=C(O)C(F)(F)F | 87% | 29% | 19% |
| O=C(Nc1cccc(-c2nn3ccccc3c2-c2ccnc(Nc3ccc(-c4cc[nH]n4)cc3)n2)c1)c1c(F)cccc1F | 98% | 98% | 68% |
| Cc1cc(N[C@@H](CC(C)C)C(=O)Nc2ccccc2)nc(Nc2ccccc2)n1.O=C(O)C(F)(F)F | 99% | 93% | 0% |
| O=C(Nc1ccc(OC2CCN(Cc3ccccc3)C2)c(Cl)c1)c1ccco1.O=C(O)C(F)(F)F (stereo not drawn) | 95% | 94% | 13% |
| Cc1cc(-c2nc3ccc(N4CCN(C)CC4)cc3[nH]2)nn1Cc1cc(Cl)ccc1OCC(C)C.Cl | 99% | 67% | 41% |
| Cc1cc(F)ccc1-c1nc(N(C)CCN(C)C(=O)N(C)c2ccccc2)nc2c1ccc(=O)n2-c1c(F)cccc1F.O=C(O)C(F)(F)F | 87% | 77% | 0% |
| CCc1cccc(-n2c(=O)c3cccnc3n2CC(=O)NC2CCCC2)c1 | 94% | 13% | 2% |
| Cc1ccc2[nH]c(/C=C/c3cccc4cc[nH]c34)nc2c1 | 100% | 92% | 9% |
| COc1cccc(C(=O)OC2=C3CCC(=O)C3(C)CCC2=O)c1 (stereo not drawn) | 93% | 9% | 37% |
| COc1c(C2CCN(CCCCNC(=O)c3ccc(-c4ccc(Cl)cc4)c(OCCN(C)C)c3)CC2)ccc2c1CCCC2 | 100% | 86% | 100% |
